Values joined by “and” are separate entries in the source; they are usually repeats but may differ in a detail not shown here. Equal entries are not always repeated. Records with an inconclusive call do not appear. Active and inactive are the calls of the source. The call rests on the fitted dose curve; in most records, active means well fitted inhibition curve with a large enough effect; inconclusive means small, poorly fitted or top-dose-only effect; inactive means flat fitted curve, though single readings scatter. Where a SMILES comes first, the peptide text is derived from it. [ ]: non-standard residue; d: D form. ξ: configuration not given here. ξPhe(βξ-Me) = CC(c1ccccc1)C(N)C(=O)O; GABA = NCCCC(=O)O
Legend:
[1] = test system: HEK293; assay: Cytotoxic Profiling of Annotated Libraries Using Quantitative High-Throughput Screening (AID 1296008); details: Five cell lines viability, CellTiter-Glo ATP luminescence, 48-72 h; max response: hits give low values; on max response: on the % scale 0 is the no-effect control and ±100 the full control effect
In short: (§1)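 Cells exposed to compounds for 48 or 72 hr at 37 degrees Celsius. Viability read as ATP-coupled luminescence with CellTiter-Glo after 10 min at room temperature.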

[2] = test system: HaCat; assay: as above; details: Five cell lines viability, CellTiter-Glo ATP luminescence, 48-72 h; max response: hits give low values
In short: as §1

[3] = test system: KB-3-1; assay: as above; details: Five cell lines viability, CellTiter-Glo ATP luminescence, 48-72 h; max response: hits give low values
In short: as §1

[4] = test system: NIH3T3; assay: as above; details: Five cell lines viability, CellTiter-Glo ATP luminescence, 48-72 h; max response: hits give low values
In short: as §1

[5] = test system: HACAT; assay: qHTS assay to identify novel small-molecules to repurpose for Merkel cell carcinoma treatment (AID 1296009); details: MCC and control cell lines, CellTiter-Glo viability, 72 h
In short: (§2)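 Cells were incubated with compound for 72 hr at 37 degree celsius before CellTiter-Glo addition. Luminescence was normalized with no-cell wells as full cytotoxicity and DMSO as baseline.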

[6] = test system: HEK293T; assay: as above; details: MCC and control cell lines, CellTiter-Glo viability, 72 h; series mostly up to 44.8 µM
In short: as §2

[7] = at 44.8 µM (top of the series) unless noted
Further: nearly all actives have a fitted effect of over 60% in size.

CC(C)[C@H]1CCC(CO)=C[C@@H]1/C=C(\CO)C(=O)O
inactive: outcome [1] | outcome [2] | max response [3] 7.99% | max response [4] -1.04% | outcome [5, 7] | Potency [6]

c1ccc(C(OC2CCN(CCCc3nn[nH]n3)CC2)c2ccccc2)cc1
inactive: outcome [1] | outcome [2] | max response [3] -3.18% | outcome [4] | outcome [5, 7] | Potency [6]

C[C@@H]1C(=O)O[C@H]2[C@H]1CC[C@@]1(C)C(=O)C=C[C@](C)(O)[C@H]21
inactive: outcome [1] | outcome [2] | max response [3] 1.87% | max response [4] -2.11% | outcome [5, 7] | Potency [6]

CC(C)(C)c1cc(CN2CCN(CC(O)c3ccc(Cl)cc3)CC2)cc(C(C)(C)C)c1O (stereo unspecified)
inactive: outcome [1] | outcome [2] | max response [3] -8.12% | outcome [4] | outcome [5, 7] | Potency [6]

CC1(C)C(O)CCC2(C)C1C(O)C=C1COC(=O)C12O (stereo unspecified)
inactive: outcome [1] | outcome [2] | max response [3] 5.78% | max response [4] 0.735% | outcome [5, 7] | Potency [6]

CC(C)CC1NC(=O)C(C(C)c2ccccc2)NC(=O)C(C(C)C)NC(=O)C(C)NC(=O)CCCNC(=O)C(Cc2c[nH]c3ccccc23)NC(=O)C(C)NC1=O (stereo not drawn) (cyclo([GABA]AV[ξPhe(βξ-Me)]LAW); configuration not given here)
inactive: outcome [1] | outcome [2] | outcome [3] | max response [4] 3.96% | outcome [5, 7] inactive [at 17.4 µM] | Potency [6]

C[C@@H]1O[C@@H](OC[C@H]2O[C@@H](OCC3CCC4CC3C4(C)C)[C@H](O)[C@@H](O)[C@@H]2O)[C@H](O)[C@H](O)[C@H]1O (stereo partly specified)
inactive: outcome [1] | outcome [2] | max response [3] 6.44% | max response [4] -1.43% | outcome [5, 7] inactive [at 17.4 µM] | Potency [6]

CO[C@@H]1COCC[C@@H]1N[C@@H]1CC[C@@](C(=O)N2CCc3ncc(C(F)(F)F)cc3C2)(C(C)C)C1
inactive: outcome [1] | outcome [2] | outcome [3] | max response [4] -6.53% | outcome ([5]; at 17.4 µM (top of the series)) | outcome ([5]; at 44.8 µM (top of the series)) | Potency [6]

CC(C)(O)C1=CCC23COC(C2)C(O)(C(=O)O)CCC13 (stereo unspecified)
inactive: outcome [1] | outcome [2] | max response [3] 2.8% | outcome [4] | outcome [5, 7] | Potency [6]

O=C(/C=C/c1ccc(O)cc1)OC[C@]12O[C@H]1[C@@H](O)[C@@H]1C=CO[C@@H](O[C@@H]3O[C@H](CO)[C@@H](O)[C@H](O)[C@H]3O)[C@@H]12
inactive: outcome [1] | outcome [2] | max response [3] 8.48% | outcome [4] | outcome [5, 7] inactive [at 17.4 µM] | Potency [6]

C[C@@H]1O[C@@H](O[C@H]2[C@H](OC(=O)[C@]34CCC(C)(C)C[C@H]3C3=CCC5[C@@]6(C)C[C@H](O)[C@H](O[C@@H]7O[C@H](CO)[C@@H](O[C@@H]8O[C@H](CO)[C@@H](O)[C@H](O)[C@H]8O)[C@H](O)[C@H]7O)[C@@](C)(CO)C6[C@H](O)C[C@@]5(C)[C@]3(C)C[C@H]4O)OC[C@H](O)[C@@H]2O)[C@H](O)[C@H](O)[C@H]1O[C@@H]1OC[C@@H](O)[C@H](O[C@@H]2OC[C@](O)(CO)[C@H]2O)[C@H]1O (stereo partly specified)
inactive: outcome [1] | outcome [2] | outcome [3] | max response [4] 4.2% | outcome [5, 7] inactive [at 9.27 µM] | outcome [6] inactive [at 9.27 µM]

CC1(C)CC2C(O)C3=C(CC(C)(O)C2C1)C(=O)OC3O (stereo unspecified)
inactive: outcome [1] | outcome [2] | max response [3] 5.32% | outcome [4] | outcome [5, 7] | Potency [6]

CCOC(=O)c1ccc(N(C)c2csc(-c3ccccc3)n2)cc1
inactive: outcome [1] | outcome [2] | max response [3] 0.515% | outcome [4] | outcome [5, 7] | Potency [6]

OC[C@H]1O[C@@H](OCCc2ccc(O)cc2)[C@H](O)[C@@H](O)[C@@H]1O
inactive: max response [1] -4.41% | outcome [2] | max response [3] 7.2% and 9.78% | max response [4] -4.78% | outcome [5, 7]

C[C@@H]1CC[C@]2(C)C(C[C@@H](O)[C@H](O)[C@]23CO3)[C@@]1(C)CCc1ccoc1 (stereo partly specified)
inactive: outcome [1] | outcome [2] | max response [3] 7.33% | max response [4] -3.46% | outcome [5, 7] | Potency [6]

CC(=O)O[C@@H]1[C@H](O[C@@H]2OC[C@](O)(CO)[C@H]2O)[C@@H](O[C@@H]2O[C@@H](C)[C@H](O)[C@@H](O)[C@H]2O)[C@H](OC(=O)[C@]23CCC(C)(C)C[C@H]2C2=CCC4[C@@]5(C)C[C@H](O)[C@H](O[C@@H]6O[C@H](C(=O)O)[C@@H](O)[C@H](O)[C@H]6O)[C@@](C)(C(=O)O)C5CC[C@@]4(C)[C@]2(C)CC3)O[C@@H]1C (stereo partly specified)
inactive: outcome [1] | outcome [2] | outcome [3] | max response [4] 2.52% | outcome [5, 7] inactive [at 9.27 µM] | outcome [6] inactive [at 9.27 µM]

— PubChem BioAssay (NCATS)
